From the supplement of paper PMC6279402 come the findings set out here.

Structures can show the parent of a compound that is named as a salt. ± gives the standard deviation of the averaged measurements.

The subject of the test is A549. The test can be described thus: relative viability (normalised to negative control = 1, bortezomib = 0) (fraction); higher = less cytotoxic. Conditions: inflammatory serum-free RHB-A with cytokines + LPS, 5 d + 24 h CellTiter-Blue. (Alamar Blue is a resazurin reagent that responds to reducing activity.)
[1] abbreviates: compound 30 nM, GSK126 pretreatment: 5 uM GSK126.
Setting [2] is: compound 30 nM, GSK126 pretreatment: none (vehicle).
Where [3] appears, read: compound 300 nM, GSK126 pretreatment: 5 uM GSK126.
Setting [4] is: compound 300 nM, GSK126 pretreatment: none (vehicle).

Consider `O=NN(CCCl)C(=O)NC1CCCCC1` [Lomustine, CCNU; Lomustine], for which the relative viability under setting [1] came to 0.967 ± 0.15, the relative viability under setting [2] was 0.973 ± 0.15, the relative viability under setting [3] came out at 1.03 ± 0.11 and the relative viability under setting [4] is 0.976 ± 0.079.
The matching figures for `Cc1cc(C(C)Nc2ccccc2)c2nc(N3CCOCC3)cc(=O)n2c1` (stereo not drawn): 0.763 ± 0.083, 0.782 ± 0.067, 0.737 ± 0.093 and 0.8 ± 0.1.
The matching figures for `CC(C)(C#N)c1cc(Cn2cncn2)cc(C(C)(C)C#N)c1` [Anastrozole; Arimidex]: 0.743 ± 0.051, 0.792 ± 0.039, 0.804 ± 0.086 and 0.896 ± 0.04.
On the same counts, the results for `O=C1NC(=O)/C(=C/c2ccc3nccc(-c4ccncc4)c3c2)S1` are 0.83 ± 0.1, 0.85 ± 0.088, 0.747 ± 0.067 and 0.72 ± 0.029.
In the case of `NC1(Cc2ccc(Cl)cc2)CCN(c2ncnc3[nH]ccc23)CC1`, the relative viability is, setting by setting: under setting [1], 0.832 ± 0.029; under setting [2], 0.844 ± 0.05; under setting [3], 0.839 ± 0.1; under setting [4], 0.875 ± 0.023.
The matching figures for `CN(c1ncccc1CNc1nc(Nc2ccc3c(c2)CC(=O)N3)ncc1C(F)(F)F)S(C)(=O)=O`: 0.902 ± 0.22, 0.907 ± 0.16, 0.907 ± 0.12 and 0.891 ± 0.13.
The matching figures for `O=c1cc(N2CCOCC2)oc2c(-c3cccc4c3sc3ccccc34)cccc12`: 0.877 ± 0.026, 0.869 ± 0.057, 0.922 ± 0.055 and 0.919 ± 0.072.
Consider `Nc1nc(Cl)nc2c1ncn2[C@@H]1O[C@H](CO)[C@@H](O)[C@@H]1F` [Clofarabine], for which the relative viability under setting [1] came out at 0.74 ± 0.12, the relative viability under setting [2] turned out to be 0.693 ± 0.026, the relative viability under setting [3] is 0.28 ± 0.047 and the relative viability under setting [4] amounted to 0.256 ± 0.027.
For the molecule `CN1CC[C@H](c2c(O)cc(O)c3c(=O)cc(-c4ccccc4Cl)oc23)[C@H](O)C1` [Flavopiridol (Alvocidib)], the relative viability is 0.777 ± 0.11 under setting [1], 0.771 ± 0.15 under setting [2], 0.0118 ± 0.0013 under setting [3] and 0.0301 ± 0.0094 under setting [4].
The matching figures for `Cn1c(=O)n(-c2ccc(C(C)(C)C#N)cc2)c2c3cc(-c4cnc5ccccc5c4)ccc3ncc21`: 0.581 ± 0.063, 0.624 ± 0.034, 0.209 ± 0.0083 and 0.21 ± 0.0091.
The matching figures for `CC(C)(C)c1cnc(CSc2cnc(NC(=O)C3CCNCC3)s2)o1`: 0.859 ± 0.1, 0.811 ± 0.056, -0.00432 ± 0.0019 and -0.0017 ± 0.0016.
As for `Oc1cccc(-c2nc(N3CCOCC3)c3oc4ncccc4c3n2)c1`, the relative viability runs as follows: under setting [1], 0.743 ± 0.082; under setting [2], 0.805 ± 0.11; under setting [3], 0.113 ± 0.011; under setting [4], 0.127 ± 0.025.
The matching figures for `CC(C)(C)c1cc(NC(=O)Nc2ccc(-c3cn4c(n3)sc3cc(OCCN5CCOCC5)ccc34)cc2)no1`: 0.952 ± 0.016, 0.898 ± 0.068, 1.05 ± 0.087 and 1 ± 0.031.
In the case of `NC(=O)c1ccc(N(C(N)=O)c2c(F)cccc2F)nc1-c1ccc(F)cc1F`, the relative viability by setting is: under setting [1], 0.914 ± 0.11; under setting [2], 0.873 ± 0.059; under setting [3], 1.09 ± 0.055; under setting [4], 0.995 ± 0.11.
On the same counts, the results for `Nc1nc(Nc2ccc(S(N)(=O)=O)cc2)nn1C(=O)c1c(F)cccc1F` are 0.96 ± 0.1, 0.927 ± 0.15, 1.12 ± 0.067 and 1.07 ± 0.099.
The matching figures for `Cc1csc(-c2nnc(Nc3ccc(Oc4ncccc4-c4ccnc(N)n4)cc3)c3ccccc23)c1`: 0.692 ± 0.11, 0.593 ± 0.11, 0.512 ± 0.076 and 0.441 ± 0.061.
The matching figures for `Nc1nc(Cl)nc2c1ncn2[C@H]1C[C@H](O)[C@@H](CO)O1` [Cladribine]: 0.723 ± 0.12, 0.729 ± 0.099, 0.386 ± 0.1 and 0.305 ± 0.075.
`COc1cc(Nc2c(C#N)cnc3cc(OCCCN4CCN(C)CC4)c(OC)cc23)c(Cl)cc1Cl` [Bosutinib(SKI-606)]: the relative viability turned out to be 0.984 ± 0.052 under setting [1], 0.991 ± 0.061 under setting [2], 0.65 ± 0.061 under setting [3] and 0.7617 ± 0.007 under setting [4].
The matching figures for `O=C(NC[C@H](O)CO)c1ccncc1Nc1ccc(I)cc1F`: 0.247 ± 0.056, 0.352 ± 0.0078, 0.126 ± 0.019 and 0.159 ± 0.025.
Consider `CNC(=O)c1cc(Oc2ccc(NC(=O)Nc3cc(C(C)(C)C)nn3-c3ccc4ncccc4c3)c(F)c2)ccn1` [DCC-2036 (Rebastinib)], for which the relative viability under setting [1] stood at 1.37 ± 0.1, the relative viability under setting [2] was 1.35 ± 0.12, the relative viability under setting [3] was determined as 1.48 ± 0.067 and the relative viability under setting [4] came out at 1.57 ± 0.06.
`CN(C)C1CCN(C(=O)c2ccc(NC(=O)Nc3ccc(-c4nc(N5CCOCC5)nc(N5CCOCC5)n4)cc3)cc2)CC1`: the relative viability under setting [1] is 0.329 ± 0.01, the relative viability under setting [2] came out at 0.428 ± 0.011, the relative viability under setting [3] came out at 0.0588 ± 0.0043 and the relative viability under setting [4] stood at 0.088 ± 0.0042.
Take `Nc1ccn([C@@H]2O[C@H](CO)[C@@H](O)C2(F)F)c(=O)n1` [Gemcitabine hydrochloride; Gemcitabine HCl]: the relative viability turned out to be 0.396 ± 0.12 under setting [1], 0.264 ± 0.087 under setting [2], 0.39 ± 0.093 under setting [3] and 0.19 ± 0.087 under setting [4].
On the same counts, the results for `O=C(O)C1(C(=O)O)CCC1.[NH2-].[NH2-].[Pt+2]` [Carboplatin] are 0.75 ± 0.042, 0.748 ± 0.059, 0.742 ± 0.048 and 0.812 ± 0.0056.
On to `COc1cc(N2CCC(N3CCN(C)CC3)CC2)ccc1Nc1ncc(Cl)c(Nc2ccccc2S(=O)(=O)C(C)C)n1`, for which the relative viability by setting is: under setting [1], 0.545 ± 0.012; under setting [2], 0.605 ± 0.022; under setting [3], 0.211 ± 0.019; under setting [4], 0.259 ± 0.028.
As for `C[C@@H](CN1CC(=O)NC(=O)C1)N1CC(=O)NC(=O)C1` [Dexrazoxone; Dexrazoxane], the relative viability amounted to 0.828 ± 0.054 under setting [1], 0.832 ± 0.093 under setting [2], 0.859 ± 0.048 under setting [3] and 0.908 ± 0.13 under setting [4].
Take `O=P(O)(O)C(O)(Cn1ccnc1)P(=O)(O)O` [Zoledronic acid; Zolendronic acid]: the relative viability amounted to 0.936 ± 0.023 under setting [1], 0.924 ± 0.15 under setting [2], 1.09 ± 0.12 under setting [3] and 1.08 ± 0.051 under setting [4].
On the same counts, the results for `COC(=O)Nc1ccc(-c2nc(N3CCOCC3)c3cnn(C4CCN(Cc5cccnc5)CC4)c3n2)cc1` are 0.851 ± 0.12, 0.869 ± 0.13, 0.847 ± 0.061 and 0.832 ± 0.097.
